Assay outcomes (PubChem BioAssay)
RN4220 kill: S. aureus RN4220 growth inhibition; OD600, 16 h; inhibition, % (concentration not given with the values); actives 0.33% (n = 330,000); AID 1259311; in the data active = inhibition above about 85%;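 also: plate controls were untreated cells for no effect and reference antibiotic for full effect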
PfHsp40 rescue: compounds rescuing yeast from Plasmodium falciparum HSP40 toxicity; S. cerevisiae expressing PfHsp40, growth rescue, ATP luminescence; growth rescue, % at 12.5 µM; actives 0.68% (n = 340,000); in the data active = growth rescue above about 28%, passing the limit was not always enough;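 also: yeast W303a lacking pdr1 and pdr3 grown in galactose medium; growth measured after three days at 30 °C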
PrPC surface inh: cell surface PrPC inhibition, primary TR-FRET screen | actives 0.43% (n = 370,000) | inhibition, % at 13.8 µM | AID 720596 | TR-FRET read-out; in the data active = inhibition above about 24%; also: 0% = median of the test wells and 100% = reference compound wells
PrP 5UTR inh: inhibition of PrP 5' UTR reporter expression. cell-based PrP 5' UTR mRNA reporter, plate reader. inhibition, % (test concentration not listed). actives 0.35% (n = 340,000). AID 488862; in the data active = inhibition above about 52%; also: 0 = median of the neutral control wells
CCHF vOTU inh: blocks the CCHF virus ovarian tumor domain protease | CCHFV vOTU protease, Pep-AMC fluorescence | inhibition, % at 11.5 µM | actives 0.55% (n = 370,000) | AID 651958; in the data active = inhibition above about 30%; also: 0% = vehicle wells with enzyme and 100% = no enzyme wells
Sa ugtP lethal: compounds lethal to S. aureus RN4220 ugtP deletion mutant; OD600 growth, 16 h; growth inhibition, % (no concentration beside the values); actives 0.54% (n = 330,000); AID 1259309; in the data active = growth inhibition above about 68%;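 also: plate controls were untreated wells for no effect and antibiotic for full effect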
* = called active by the depositor; ! = not active in a repeat. Shown are actives, neighbours in structure and some others; about 2.1% of the full set was active somewhere.

Screening O=C(NNc1nc2cc3c(cc2s1)OCO3)c1cccc(F)c1 returned RN4220 kill 5.5, PfHsp40 rescue 39.9*, PrPC surface inh -1.1, PrP 5UTR inh -22.1, CCHF vOTU inh 0.9 and Sa ugtP lethal -5.0.
Screening CCCCCCCCCCCCCCCC[n+]1ccc(C(N)=O)cc1 returned RN4220 kill 100.2*, PfHsp40 rescue inconclusive, PrPC surface inh 6.0, PrP 5UTR inh -12.2, CCHF vOTU inh 29.4 and Sa ugtP lethal 99.7*.
`CC(C)C=C1CCCCC1N(C)C(=O)NC(C)C` (stereo unspecified) gave RN4220 kill 1.6 and Sa ugtP lethal -0.1.
For CC(C)c1c(C(=O)NN=Cc2ccccc2C(=O)O)nnn1-c1nonc1N the results were RN4220 kill 18.2 and Sa ugtP lethal -11.4.
CCOc1ccc(NC(=S)NC(=O)c2cnn(CC)c2)c([N+](=O)[O-])c1 was read as RN4220 kill 3.5, PfHsp40 rescue -0.4, PrPC surface inh -13.5, PrP 5UTR inh -15.8, CCHF vOTU inh -6.7 and Sa ugtP lethal 84.6*.
COc1ccc(C=NNC(=O)c2nnn(-c3nonc3N)c2-c2cccc(OC)c2)cc1 was read as RN4220 kill 2.9 and Sa ugtP lethal 4.2.
For Cc1ccccc1NC(C)C(=O)NN=Cc1ccccc1OCc1cccc(Br)c1 (stereo unspecified) the results were RN4220 kill -0.4 and Sa ugtP lethal -8.3.
Cc1ccc(CSc2ncnc3c2cnn3Cc2ccccc2)cc1 was read as RN4220 kill -4.0, PfHsp40 rescue 0.0, PrPC surface inh 0.6, PrP 5UTR inh -16.8, CCHF vOTU inh -2.9 and Sa ugtP lethal 90.4*.
CCCCCCCCC(=O)NNC(=O)c1c(O)c2ccccc2n(CCC)c1=O was read as RN4220 kill 98.1*, PfHsp40 rescue -0.1, PrPC surface inh 10.4, PrP 5UTR inh -11.8, CCHF vOTU inh -2.1 and Sa ugtP lethal 98.0*.
For C#CCOCCOCCOCCNc1nc(N2CCOCC2)nc(N2CCN(C(=O)C(CCCCN)n3cc(CN)nn3)CC2)n1 (stereo unspecified) the results were RN4220 kill -1.0 and Sa ugtP lethal 0.0.
For CC1CN(C(C)CO)C(=O)c2cc(NC(=O)Nc3ccccc3)ccc2OC1CN(C)S(C)(=O)=O (stereo unspecified) the results were RN4220 kill 7.3 and Sa ugtP lethal 0.1.
Screening CCn1c(SCC(=O)Nc2nc(-c3ccc(C)cc3)cs2)nnc1-c1ccccc1O returned RN4220 kill -7.7, PfHsp40 rescue 86.3*, PrPC surface inh 7.0, PrP 5UTR inh -20.9, CCHF vOTU inh 5.2 and Sa ugtP lethal 37.4.
CC(C)c1ccc(-c2nnn(Cc3nc4ccccc4s3)n2)cc1 was read as RN4220 kill 1.1, PfHsp40 rescue -0.1, PrPC surface inh -2.2, PrP 5UTR inh -10.7, CCHF vOTU inh 8.0 and Sa ugtP lethal 85.0*.
Fc1ccccc1COc1ccc(Br)cc1CNCc1cccnc1 was read as RN4220 kill 0.6, PfHsp40 rescue -1.6, PrPC surface inh 4.6, PrP 5UTR inh -10.2, CCHF vOTU inh 1.2 and Sa ugtP lethal -15.7.
CC/C(=C(/CC)c1ccc(O)cc1)c1ccc(O)cc1 was read as PfHsp40 rescue 107.0*, PrPC surface inh 1.2 and CCHF vOTU inh 2.9.
O=[N+]([O-])c1cc(C=NO)ccc1Sc1ccccc1 was read as RN4220 kill -1.1 and Sa ugtP lethal -7.9.
For COC(=O)C(=NOCc1ccc(C#N)cc1)c1c(C)nn(C)c1C the results were RN4220 kill -2.2 and Sa ugtP lethal 2.0.
Cc1cc(SCC(=O)NCCN2C(=O)CSC2=O)nc2c(C)cccc12 was read as RN4220 kill 6.2, PfHsp40 rescue 36.9*, PrPC surface inh 9.9, PrP 5UTR inh -16.2, CCHF vOTU inh -7.3 and Sa ugtP lethal 3.6.
O=C(/C(N=Nc1cccc(C(F)(F)F)c1)=C(/O)c1cccs1)C(F)(F)F was read as RN4220 kill 81.4, PfHsp40 rescue 194.8*, PrPC surface inh 5.8, PrP 5UTR inh -56.8, CCHF vOTU inh 1.8 and Sa ugtP lethal 84.6.
Cc1ccc(OCC(=O)Oc2ccc(C(C)C)cc2)cc1 was read as RN4220 kill 1.4, PfHsp40 rescue 0.6, PrPC surface inh 6.1, PrP 5UTR inh -22.5, CCHF vOTU inh 5.3 and Sa ugtP lethal 8.6.
